The list shows a part of the results. The source made the active and inactive calls.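 How the source made its calls: active means quenching, a falling signal, with AC50 below a set limit tied to the top valid dose (actives reach about 32 µM in these data); inconclusive means no clear call, values can overlap the other calls; inactive means rising signal, and the rest.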
Experiment: compounds quenching DiI signal without cells – biochemical, cherry-pick samples, plate reader fluorescence, artefact control for SR-BI HDL uptake inhibitor project, dose response (AID 540326)

Structure (SMILES): CC(=O)OC1C2(CC3N4C(=O)C5(CO)SSC4(CC31O)C(=O)N5C)OC(C)C(C)(C)C2=O (stereo unspecified)
- outcome: inactive

From PubChem BioAssay AID540326 (Broad Institute, 2011)
